Source: PubChem BioAssay (NCI)
The panel holds about 83,000 compounds, 20% with a hit somewhere; the sample as a whole holds those more often.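 Results are percent growth after 48 hours of single-concentration exposure. 100 means growth as in untreated cells, lower positive values show inhibition; negative values down to -100 show cell death.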 Activity calls are given as the source filed them. The calls were made as follows: active = growth percent below 10; inactive = the rest.

tested on: MDA-MB-468 breast; assay: NCI-60 one-dose screen, 48 h (100 = growth as untreated, 0 = no growth, -100 = all killed); details: 10 µM unless noted

Row | Compound | growth
1 | CC(=O)OC[Si](C)(C)c1ccccc1 | 95.3% (inactive)
2 | O=C1C[C@@H](c2ccccc2)Oc2c(Cc3ccccc3O)c(O)c(Cc3cc(Cc4cc(Cc5ccccc5O)ccc4O)ccc3O)c(O)c21 | 101% (inactive)
3 | CN(CCCCCl)P(=O)(OCc1ccc([N+](=O)[O-])o1)C(F)(F)c1ccc(CC(=O)NC[C@@H](O)/C=C\[C@@H](O)[C@H](CO)Cc2ccccc2)cc1 (stereo partly specified) | 55% (inactive)
4 | CCOc1ccccc1NC(=O)CCl | 79.4% (inactive)
5 | Cc1cc(Nc2cc(N3CCN(C)CC3)nc(Sc3ccc(NC(=O)C4CC4)cc3)n2)n[nH]1 | 46.7% (inactive)
6 | CN(C)C1=NCCN1 | 108% (inactive)
7 | Clc1ccc2c(NCCCn3ccnc3)c3oc4ccccc4c3nc2c1 | 39.7% (inactive)
8 | C=C1CCC2C3(C)COC(c4cccc(Cl)c4)OC3CCC2(C)C1/C=C/C1=CCOC1=O (stereo unspecified) | 43.6% (inactive)
9 | CN(C)CCCNc1nc(-c2cccc(C(Cl)(Cl)Cl)c2)nc(C(Cl)(Cl)Cl)n1 | 114% (inactive)
10 | CCNC(=O)Oc1ccc(/C(=C(\C)c2ccc(Cl)cc2)c2ccc(OCCN(CC)CC)cc2)cc1 | 67.5% (inactive)
11 | NS(=O)(=O)c1ccc(CCN2C(=O)/C(=C\c3ccccc3)C=C2c2ccc(Cl)cc2)cc1 | 103% (inactive)
12 | O=[N+]([O-])/C(=C/C=C/c1ccccc1)c1ccccc1 | 2.79% (active)
13 | NC(=O)c1ncn2c(=O)n(CCF)nnc12 | 48.4% (inactive)
14 | Cn1cc(C(=O)c2nc(-c3c[nH]c4ccccc34)no2)c2ccccc21 | -4.38% (active)
15 | CCNC(=O)Oc1ccc(/C(=C(\C)c2ccccc2)c2ccc(OCCCN(C)C)cc2)cc1 | 86.6% (inactive)
16 | N#Cc1ccc(S(=O)(=O)Nc2ccc(-c3cnc(N)[nH]3)cc2)cc1 | 97.7% (inactive)
17 | CO[C@H]1C[C@@H]2CC[C@@H](C)[C@@](O)(O2)C(=O)C(=O)N2CCCC[C@H]2C(=O)O[C@H]([C@H](C)C[C@@H]2CC[C@@H](OCCO)[C@H](OC)C2)CC(=O)[C@H](C)/C=C(\C)[C@@H](O)[C@H](OC)C(=O)[C@H](C)C[C@H](C)\C=C/C=C/C=C/1C | 26.9% (inactive)
18 | COCCn1cc(-c2csc(-c3c[nH]c4ccccc34)n2)c2cccnc21 | -6.7% (active)

Row | Compound | growth
19 | NC(=S)N/N=C/c1ccc(OCc2ccccc2)cc1 | 47.3% (inactive)
20 | COc1ccc(-c2nsc3c2NC(=O)CC3c2ccc(Cl)cc2)cc1 (stereo unspecified) | 58.7% (inactive)
21 | O=C(c1ccc(O)c(C(=O)N2Cc3ccc(OCCC[P+](c4ccccc4)(c4ccccc4)c4ccccc4)cc3C2)c1)N1Cc2cccc(F)c2C1 | 2.97% (active)
22 | C=CCOc1ccc2c(c1)CC=C1[C@@H]2CC[C@]2(C)C(=O)/C(=N/O)C[C@@H]12 | 55.7% (inactive)
23 | COc1ccc(-c2c(N)n[nH]c2-c2cc(OC)c3c(c2)OCCO3)cc1 | 71.7% (inactive)
24 | CCOC(=O)C1CC(=O)c2cc(OC)c(OC)cc2C1 (stereo unspecified) | 84.9% (inactive)
25 | COc1ccc(/C=C2\N=C3Sc4cc(Cl)ccc4C(=O)N3C2=O)cc1 | 113% (inactive)
26 | CCN(CC)Cc1cc(Nc2c3ccc(Cl)cc3nc3ccc(OC)cc23)ccc1O | 60.5% (inactive)
27 | COC(=O)[C@@]12OC[C@]34[C@H]([C@@H](O)[C@@H]1O)[C@@]1(C)[C@H](O)C(=O)C=C(C)[C@@H]1C[C@H]3OC(=O)C(OC(C)=O)[C@@H]24 (stereo partly specified) | -11.6% (active)
28 | CCC(CC)n1c(=O)c(SC2=NC3C(NN2)N(CC)C(=O)N3CC)c(C(=O)O)c2ccccc21 (stereo unspecified) | 23% (inactive)
29 | O=C1Nc2ccc(F)cc2/C1=C\c1nc(-c2ccccc2F)n2ccccc12 | 69.2% (inactive)
30 | COc1cc(-c2nn(C(C)(C)C)cc2-c2ccnc(NCCCNS(=O)(=O)c3ccc(C)cc3)n2)ccc1Cl | 79% (inactive)
31 | O=C1OCC2=C1C(c1cccc(Br)c1)c1cc3c(cc1N2CCO)CCC3 (stereo unspecified) | -3.99% (active)
32 | CC(=O)c1nn(-c2ccccc2)c(=Nc2ccccc2)cc1C | 91.9% (inactive)
33 | Cn1c(=O)c2c(-c3ccccc3F)n(-c3ccc4c(c3)OCO4)cc2n(C)c1=O | 83.2% (inactive)
34 | COc1ccc(NC(=O)c2cc(NCc3cc(O)ccc3O)ccc2O)cc1 | 88.5% (inactive)
35 | CNC(=O)c1cc(Oc2ccc3c(c2)sc2nc(-c4ccc(Cl)cc4)cn23)ccn1 | 77.3% (inactive)
36 | C/C=C(\C)C(C(=O)NC1CCCCC1)N(C(=O)C1CCc2cc(F)ccc2O1)c1ccc([N+](=O)[O-])cc1 (stereo unspecified) | 85.6% (inactive)
